According to the supplement of paper PMC6897291:

System: RIVA
Assay: growth inhibition by drug plus 177Lu-lilotomab satetraxetan (1 - RLU/untreated control) (fraction); higher = stronger inhibition
Conditions: 177Lu-lilotomab satetraxetan 0.5 ug/ml
Protocol: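 RIVA (RI-1) ABC-DLBCL cells were pretreated or not for 18 h with 0.5 ug/ml 177Lu-lilotomab satetraxetan (600 MBq/mg), washed and seeded (3000 cells/well) on 384-well plates pre-printed with the Selleck Cambridge Cancer Compound library. Viability was read by RealTime-Glo luminescence on days 3-6 after seeding. Effect = 1 - RLU/mean RLU of the 48 untreated no-drug control wells per plate; Bliss score = (M-E)/(1-Fa).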

Structure (SMILES)	growth inhibition by drug plus 177Lu-lilotomab satetraxetan (10 nM, time (day): 3)	growth inhibition by drug plus 177Lu-lilotomab satetraxetan (10 nM, time (day): 4)	growth inhibition by drug plus 177Lu-lilotomab satetraxetan (10 nM, time (day): 5)	growth inhibition by drug plus 177Lu-lilotomab satetraxetan (10 nM, time (day): 6)	growth inhibition by drug plus 177Lu-lilotomab satetraxetan (100 nM, time (day): 3)	growth inhibition by drug plus 177Lu-lilotomab satetraxetan (100 nM, time (day): 4)	growth inhibition by drug plus 177Lu-lilotomab satetraxetan (100 nM, time (day): 5)	growth inhibition by drug plus 177Lu-lilotomab satetraxetan (100 nM, time (day): 6)
CCC1(c2ccc(N)cc2)CCC(=O)NC1=O (stereo not given) [Aminoglutethimide (Cytadren)]	0.446	0.523	0.538	0.547	0.226	0.376	0.379	0.408
C=C1C[C@@H]2[C@H](CC[C@]3(C)C(=O)CC[C@@H]23)[C@@]2(C)C=CC(=O)C=C12 [Exemestane]	0.609	0.639	0.647	0.653	0.483	0.528	0.533	0.543
Cn1cc(C2=C(c3cn(C4CCN(Cc5ccccn5)CC4)c4ccccc34)C(=O)NC2=O)c2ccccc21	0.515	0.546	0.557	0.564	0.356	0.435	0.443	0.436
CN(C)CCN(C)CCc1ccc(Cl)c(Cl)c1	0.215	0.408	0.459	0.48	0.0519	0.192	0.22	0.211
O=P1(N(CCCl)CCCl)NCCCO1 (stereo not given) [Cyclophosphamide monohydrate]	0.338	0.47	0.502	0.506	0.305	0.403	0.426	0.394
